The text below walks through data of PubChem BioAssay (NCI).

Values joined by “and” are separate entries in the source; they are usually repeats but may differ in a detail not shown here. Identical values can stand only once. Compounds without any hit were thinned out: in the full panel of roughly 83,000, 20% have a hit.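 Negative percent growth values reflect cell death: -40 means 40% of the cells present at the start died, and -100 means all died.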 More than one record can exist for a structure, and the calls need not agree. Active and inactive are the calls of the source. How the source made its calls: active means growth percent below 10; inactive means the rest.

Test systems include HCT-15 colon; HT29 colon; SNB-75 CNS; SNB-19 CNS; U251 CNS; PC-3 prostate; SK-MEL-5 melanoma; UACC-62 melanoma; LOX IMVI melanoma; SK-MEL-28 melanoma; SK-MEL-2 melanoma; SN12C renal; UO-31 renal; TK-10 renal; ACHN renal; CAKI-1 renal; A498 renal; MOLT-4 leukemia; EKVX NSCLC; CCRF-CEM leukemia.
Common to all, as to assay: NCI-60 one-dose screen, 48 h (100 = growth as untreated, 0 = no growth, -100 = all killed)
What all share (conditions): 10 µM unless noted

Take `Nc1ccccc1SC1CC(=O)N(c2cccc3ccccc23)C1=O` (centres undefined): the growth in the experiment with HCT-15 colon is 99% (inactive); in the experiment with HT29 colon, 106% (inactive); with SNB-75 CNS, 76.4% (inactive); in the experiment on SNB-19 CNS, 96.7% (inactive); in the experiment with U251 CNS it was 97.3% (inactive); in the experiment with PC-3 prostate, 87.7% (inactive). In addition, the growth is 96.7% (inactive) with SK-MEL-5 melanoma; 82.6% (inactive) in the experiment on UACC-62 melanoma; 97.1% (inactive) with LOX IMVI melanoma; 96.3% (inactive) in the experiment with SK-MEL-28 melanoma; 92.6% (inactive) in the experiment on SK-MEL-2 melanoma; 98.3% (inactive) in the experiment with SN12C renal. The growth in the experiment with UO-31 renal is 68.6% (inactive); with TK-10 renal, 113% (inactive); in the experiment on ACHN renal it was 97.5% (inactive); in the experiment with CAKI-1 renal it was 79.7% (inactive); in the experiment with A498 renal it was 88.8% (inactive); with MOLT-4 leukemia, 83.5% (inactive).
Turning to `O=C(Nc1ccc([N+](=O)[O-])cc1Cl)c1cc(Cl)ccc1O`, the growth in the experiment with HCT-15 colon is -3.38% (active) and 0.947% (active); in the experiment with HT29 colon, -15.8% (active) and 3.08% (active); with SNB-75 CNS, -35.7% (active) and -48.7% (active); in the experiment with SNB-19 CNS, 13.2% (inactive) and 21% (inactive); with U251 CNS it was 1.12% (active) and 16.7% (inactive); with PC-3 prostate, 2.75% (active) and 6.39% (active). The growth is -89% (active) in the experiment with SK-MEL-5 melanoma; -65.7% (active) and -45.3% (active) in the experiment with UACC-62 melanoma; -17.5% (active) and -58.5% (active) with LOX IMVI melanoma; 5.94% (active) and -10% (active) in the experiment with SK-MEL-28 melanoma; -53.2% (active) and -51.7% (active) in the experiment with SK-MEL-2 melanoma; -3.89% (active) and 6.47% (active) with EKVX NSCLC. Also, the growth is -6.44% (active) and 3.08% (active) in the experiment on SN12C renal; -3.01% (active) and 8.03% (active) in the experiment on ACHN renal; -0.639% (active) and -4.62% (active) with CAKI-1 renal; -22% (active) in the experiment on A498 renal; -20% (active) and 9.33% (active) in the experiment with CCRF-CEM leukemia; -44.2% (active) and -6.34% (active) in the experiment with MOLT-4 leukemia.
As to `CC(/C=N/N1C(=O)c2ccccc2C1=O)c1ccccc1` (centres undefined), the growth in the experiment on HCT-15 colon was 98.2% (inactive); in the experiment on HT29 colon, 108% (inactive); in the experiment with SNB-75 CNS, 83% (inactive); in the experiment with SNB-19 CNS, 95.9% (inactive); with U251 CNS it was 99.5% (inactive); with PC-3 prostate, 102% (inactive). In addition, the growth with SK-MEL-5 melanoma is 99.4% (inactive); in the experiment with UACC-62 melanoma, 111% (inactive); in the experiment on LOX IMVI melanoma, 98.3% (inactive); with SK-MEL-28 melanoma, 103% (inactive); in the experiment on SK-MEL-2 melanoma, 110% (inactive); in the experiment on SN12C renal, 99.6% (inactive). In addition, the growth with UO-31 renal is 88.1% (inactive); with TK-10 renal, 113% (inactive); in the experiment on ACHN renal, 97.4% (inactive); with CAKI-1 renal, 83.6% (inactive); with A498 renal, 98% (inactive); in the experiment on CCRF-CEM leukemia, 110% (inactive). Moreover, the growth with MOLT-4 leukemia is 106% (inactive).
As to `CC12CCC(CC1)C(C)(C)O2`, the growth is 97.2% (inactive) in the experiment with HCT-15 colon; 95.1% (inactive) with HT29 colon; 74% (inactive) in the experiment on SNB-75 CNS; 103% (inactive) with SNB-19 CNS; 103% (inactive) in the experiment with U251 CNS; 99.7% (inactive) with PC-3 prostate. For the same compound, the growth with SK-MEL-5 melanoma is 102% (inactive); in the experiment with UACC-62 melanoma, 103% (inactive); with LOX IMVI melanoma, 97.4% (inactive); in the experiment with SK-MEL-28 melanoma it was 114% (inactive); in the experiment on SK-MEL-2 melanoma it was 90.7% (inactive); with EKVX NSCLC it was 97.6% (inactive). Besides, the growth was 103% (inactive) in the experiment with SN12C renal; 93.8% (inactive) in the experiment with TK-10 renal; 104% (inactive) in the experiment with ACHN renal; 91.4% (inactive) in the experiment with CAKI-1 renal; 92.7% (inactive) with A498 renal; 92.4% (inactive) in the experiment with CCRF-CEM leukemia. In addition, the growth with MOLT-4 leukemia is 103% (inactive).
Consider `Cc1c(Cl)cccc1NCN1C(=O)c2ccccc2C1=O`, for which the growth in the experiment on HCT-15 colon is 98.4% (inactive); in the experiment on HT29 colon, 104% (inactive); in the experiment with SNB-75 CNS it was 94.4% (inactive); with SNB-19 CNS it was 110% (inactive); with U251 CNS it was 95.5% (inactive); with PC-3 prostate, 101% (inactive). Besides, the growth with SK-MEL-5 melanoma is 99.5% (inactive); with UACC-62 melanoma, 114% (inactive); in the experiment on LOX IMVI melanoma, 97% (inactive); in the experiment with SK-MEL-28 melanoma it was 112% (inactive); with SK-MEL-2 melanoma, 103% (inactive); in the experiment on SN12C renal it was 112% (inactive). For the same compound, the growth with UO-31 renal was 82.8% (inactive); in the experiment on TK-10 renal it was 114% (inactive); in the experiment on ACHN renal, 105% (inactive); with CAKI-1 renal, 94.4% (inactive); in the experiment with A498 renal it was 101% (inactive); with CCRF-CEM leukemia, 105% (inactive). Besides, the growth in the experiment with MOLT-4 leukemia is 116% (inactive).
For the compound `N#C/C(=C/c1c(O)ccc2ccccc12)C(N)=O`, the growth in the experiment on HCT-15 colon is 100% (inactive); with HT29 colon it was 101% (inactive); in the experiment with SNB-75 CNS, 87.4% (inactive); with SNB-19 CNS, 109% (inactive); in the experiment with U251 CNS, 103% (inactive); in the experiment with PC-3 prostate, 94% (inactive). Further, the growth in the experiment with SK-MEL-5 melanoma is 94.1% (inactive); with UACC-62 melanoma it was 104% (inactive); in the experiment with LOX IMVI melanoma, 55.9% (inactive); with SK-MEL-28 melanoma, 110% (inactive); in the experiment with SK-MEL-2 melanoma, 87.6% (inactive); in the experiment with SN12C renal, 108% (inactive). Further, the growth in the experiment on UO-31 renal is 54% (inactive); with TK-10 renal, 114% (inactive); in the experiment with ACHN renal, 92.4% (inactive); in the experiment on A498 renal, 107% (inactive); in the experiment on MOLT-4 leukemia, 92.4% (inactive).
With `N#C/C(=C1C=C/C(=N/O)C(Br)=C/1)c1ccccc1`, the growth in the experiment with HCT-15 colon is 23.1% (inactive); with HT29 colon, 8.98% (active); with SNB-75 CNS, 23% (inactive); in the experiment on SNB-19 CNS it was 94.9% (inactive); in the experiment on U251 CNS it was 26.5% (inactive); with PC-3 prostate, 4.02% (active). Also, the growth in the experiment on SK-MEL-5 melanoma is 53.6% (inactive); in the experiment on UACC-62 melanoma, 33.1% (inactive); in the experiment with LOX IMVI melanoma, 1.02% (active); in the experiment on SK-MEL-28 melanoma, 61.3% (inactive); with SK-MEL-2 melanoma, -22.3% (active); with SN12C renal it was 32.7% (inactive). Also, the growth in the experiment on UO-31 renal was 36.7% (inactive); in the experiment with TK-10 renal, 45% (inactive); in the experiment with ACHN renal, 24.5% (inactive); in the experiment with CAKI-1 renal, 15.1% (inactive); in the experiment with CCRF-CEM leukemia, 4.04% (active); with MOLT-4 leukemia it was 18.5% (inactive).
Take `Nc1cc(-c2cccc(OC(F)(F)F)c2)nc2ccc(N3CCCC3)cc12`: the growth in the experiment with HCT-15 colon is 7.95% (active) and 7.96% (active) and 7.69% (active); in the experiment with HT29 colon, 1.32% (active) and 5.14% (active) and -8.94% (active); with SNB-75 CNS it was 29.7% (inactive) and 34.7% (inactive); in the experiment with SNB-19 CNS, 31% (inactive) and 30.5% (inactive) and 23% (inactive); in the experiment with U251 CNS, -3.82% (active) and 5.25% (active) and 1.38% (active); in the experiment with PC-3 prostate, 20.5% (inactive) and 22.2% (inactive) and 18.3% (inactive). Also, the growth with SK-MEL-5 melanoma is -41.1% (active) and -39.4% (active) and -14.8% (active); in the experiment with UACC-62 melanoma, 8.8% (active) and 27.2% (inactive) and 38.7% (inactive); in the experiment with LOX IMVI melanoma, 2.06% (active) and 12.6% (inactive) and 20.4% (inactive); with SK-MEL-2 melanoma, 11.9% (inactive) and 37.9% (inactive) and 12.2% (inactive); with EKVX NSCLC it was 30.1% (inactive) and 29.9% (inactive) and 38.4% (inactive); in the experiment on SN12C renal, 25.8% (inactive) and 27.9% (inactive) and 25.9% (inactive). The growth in the experiment with UO-31 renal is -6.86% (active) and 12.7% (inactive) and 14.1% (inactive); in the experiment with TK-10 renal it was 46.7% (inactive) and 44.3% (inactive) and 40.9% (inactive); in the experiment on ACHN renal, 27.4% (inactive) and 28.9% (inactive) and 26.3% (inactive); with CAKI-1 renal, 30.7% (inactive) and 35.3% (inactive) and 41.7% (inactive); with A498 renal it was 19.9% (inactive) and 22.5% (inactive) and -7.01% (active); in the experiment with CCRF-CEM leukemia, -15.1% (active) and 2.73% (active) and 4.3% (active). The growth in the experiment with MOLT-4 leukemia was 10.7% (inactive) and 12.7% (inactive) and 12.8% (inactive).
With `COc1cc2nc(N3CCC[C@@H](NC(=O)C4COc5ccccc5O4)C3)nc(N)c2cc1OC` (some centres undefined), the growth in the experiment with HCT-15 colon is 101% (inactive) and 97.1% (inactive); in the experiment on HT29 colon, 109% (inactive) and 97.7% (inactive); in the experiment on SNB-75 CNS it was 83.3% (inactive) and 90.3% (inactive); in the experiment with SNB-19 CNS, 107% (inactive) and 102% (inactive); with U251 CNS, 93.3% (inactive) and 84.2% (inactive); in the experiment with PC-3 prostate, 92.9% (inactive) and 94.2% (inactive). In addition, the growth was 99.5% (inactive) and 96.7% (inactive) in the experiment on SK-MEL-5 melanoma; 103% (inactive) and 104% (inactive) in the experiment on UACC-62 melanoma; 100% (inactive) and 94.7% (inactive) in the experiment on LOX IMVI melanoma; 102% (inactive) and 98.7% (inactive) with SK-MEL-28 melanoma; 112% (inactive) and 107% (inactive) in the experiment on SK-MEL-2 melanoma; 104% (inactive) and 103% (inactive) with SN12C renal. Also, the growth in the experiment on UO-31 renal is 85.7% (inactive) and 65.2% (inactive); in the experiment on TK-10 renal, 98.6% (inactive) and 89.7% (inactive); in the experiment on ACHN renal, 103% (inactive) and 96.4% (inactive); in the experiment with CAKI-1 renal, 92% (inactive) and 89.6% (inactive); in the experiment on A498 renal, 99.4% (inactive) and 83.5% (inactive); in the experiment with CCRF-CEM leukemia it was 96.2% (inactive) and 103% (inactive). Moreover, the growth with MOLT-4 leukemia was 88% (inactive) and 94.3% (inactive).
For `CCC(=O)C(CC)c1cccc(OC)c1` (centres undefined), the growth was 103% (inactive) with HCT-15 colon; 103% (inactive) in the experiment on HT29 colon; 76.7% (inactive) with SNB-75 CNS; 111% (inactive) in the experiment on SNB-19 CNS; 99.4% (inactive) in the experiment with U251 CNS; 98.8% (inactive) in the experiment on PC-3 prostate. Moreover, the growth with SK-MEL-5 melanoma is 101% (inactive); in the experiment with UACC-62 melanoma, 108% (inactive); with LOX IMVI melanoma, 100% (inactive); in the experiment with SK-MEL-28 melanoma, 106% (inactive); with SK-MEL-2 melanoma, 116% (inactive); with EKVX NSCLC it was 106% (inactive). Besides, the growth with SN12C renal is 112% (inactive); with TK-10 renal, 101% (inactive); in the experiment on ACHN renal, 106% (inactive); in the experiment on A498 renal it was 87.8% (inactive); in the experiment on CCRF-CEM leukemia it was 93.8% (inactive); in the experiment with MOLT-4 leukemia, 98.4% (inactive).
